Experimental data as given in the supplement of paper PMC6089552.
Among all 3,200 compounds or so, about 300 (9.4%) showed activity. What follows is part of a selection rich in actives, with near analogues and random picks from the rest.

Tested on: A673/TR/shEF
Assay: cell viability (LOESS-normalised, relative to median of negative controls) (log2 ratio); higher = more viable cells (less compound effect), active = hit call of the paper (over 3 MAD below the median)
Conditions: library screen: screen1, treatment time: 72 h
Summary of the method: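 A673/TR/shEF Ewing sarcoma cells were plated at 1,500 per well in 384-well plates and cultured with or without doxycycline, added 24 h before compounds, to induce EWS-FLI1 shRNA knockdown. Library compounds at two or more concentrations, alongside DMSO controls, were applied for three days. Cell viability was measured by CellTiter-Glo luminescence on an Envision reader. Readings were LOESS-corrected per plate, divided by the median of negative controls and log2-transformed, and hits were wells lying at least three median absolute deviations from the median of all screened wells.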

[1] = 0.25 µM, EWS-FLI1 expression: high (no doxycycline)
[2] = 0.25 µM, EWS-FLI1 expression: low (doxycycline-induced shRNA knockdown)
[3] = 2.5 µM, EWS-FLI1 expression: high (no doxycycline)
[4] = 2.5 µM, EWS-FLI1 expression: low (doxycycline-induced shRNA knockdown)

Measured: cell viability (log2)

NC(=O)c1cc[n+](CC2=C(C(=O)O)N3C(=O)[C@@H](NC(=O)C(c4ccccc4)S(=O)(=O)O)[C@H]3SC2)cc1 (some centres undefined)
inactive: [1] -0.0396 | [2] 0.081 | [3] -0.00797 | [4] 0.0119

CN1CCN(c2nc3ccccn3c(=O)c2/C=C2\SC(=S)N(C)C2=O)CC1
inactive: [1] 0.017 | [2] -0.00298 | [3] 0.0372 | [4] -0.00837

COc1ccc(-c2cc(=O)c3c(O)c(OC)c(OC4OC(COC5OC(C)C(O)C(O)C5O)C(O)C(O)C4O)cc3o2)cc1 (centres undefined)
inactive: [1] 0.0877 | [2] 0.0838 | [3] 0.171 | [4] 0.116

COc1ccc(-c2cc(=O)c3c(O)cc(O)cc3o2)cc1O
inactive: [1] -0.0193 | [2] -0.536 | [3] -0.0793 | [4] 0.0681

COc1ccc(-c2cc(=O)c3c(O)cc(O[C@@H]4O[C@H](CO[C@@H]5O[C@@H](C)[C@H](O)[C@@H](O)[C@H]5O)[C@@H](O)[C@H](O)[C@H]4O)cc3o2)cc1
inactive: [1] 0.0703 | [2] 0.0696 | [3] 0.0879 | [4] 0.0994

COc1ccc(-c2cc(=O)c3c(O)c(OC)c(OC)cc3o2)cc1O
inactive: [1] -0.076 | [2] -0.0378 | [4] -0.145
active: [3] -0.654

COc1cc(O)c2c(=O)cc(-c3ccc(OC)c(O)c3)oc2c1
inactive: [1] 0.0474 | [2] 0.00819 | [3] 0.132 | [4] 0.0369

COc1ccc(-c2cc(=O)c3c(O)cc(O[C@@H]4O[C@H](CO[C@@H]5O[C@@H](C)[C@H](O)[C@@H](O)[C@H]5O)[C@@H](O)[C@H](O)[C@H]4O)cc3o2)cc1O
active: [1] -0.0892 | [3] -0.0968
inactive: [2] 0.0382 | [4] 0.0709

COC(=O)C(O)[C@H]1C(C)(C)[C@@H](OC(C)=O)[C@@H]2CC3=C4CC(=O)O[C@@H](c5ccoc5)[C@]4(C)CCC3[C@@]1(C)C2=O (some centres undefined)
inactive: [1] 0.11 | [2] 0.119 | [3] 0.15 | [4] 0.0885

CC(=O)O[C@H]1CC[C@@]2(C)C(=CC[C@H]3[C@@H]4CC[C@H]([C@H](C)CCCC(C)C)[C@@]4(C)CC[C@@H]32)C1
inactive: [1] 0.0694 | [2] 0.0487 | [3] 0.14 | [4] 0.0189

O=C(O)C1CC(C2CCCCN2)CN2CCCCC12 (centres undefined)
inactive: [1] 0.039 | [2] 0.0346 | [3] 0.146 | [4] 0.0208
